Screens: PubChem BioAssay, National Center for Advancing Translational Sciences (NCATS)
Most compounds without a hit are left out; they make up all but 1.4% or so of the library.
AmpC no deterg = blocks E. coli AmpC beta-lactamase in detergent-free assay; P00811; AmpC nitrocefin hydrolysis, absorbance 480 nm, 0.0001% Triton; Potency, µM (highest dose often 57.1 µM), most hits filed as inhibitors; hit rate 0.52% among 330,000; also: nearly all actives have a fitted effect of over 20% in size
Target sequence (P00811 whole entry, looked up): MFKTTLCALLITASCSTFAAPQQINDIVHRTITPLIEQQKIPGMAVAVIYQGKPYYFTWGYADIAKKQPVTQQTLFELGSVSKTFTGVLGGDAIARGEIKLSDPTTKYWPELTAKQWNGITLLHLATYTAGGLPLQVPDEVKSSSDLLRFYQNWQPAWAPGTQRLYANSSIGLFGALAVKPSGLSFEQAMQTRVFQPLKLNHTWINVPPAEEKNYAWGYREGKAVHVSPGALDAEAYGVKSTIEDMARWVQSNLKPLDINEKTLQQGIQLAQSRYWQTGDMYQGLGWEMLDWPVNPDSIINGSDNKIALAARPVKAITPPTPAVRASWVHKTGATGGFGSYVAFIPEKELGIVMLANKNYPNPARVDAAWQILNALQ
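AmpC (5.3 nM in the dispensed reagent) in 20 mM phosphate pH 7.0 with 0.01% (detergent screen) or 0.0001% Triton X-100 was preincubated with compounds for 15 min at room temperature. Nitrocefin was then added from an 800 uM solution, and hydrolysis was followed at 480 nm.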
SARS PLP yeast = inhibitors of SARS-CoV papain-like protease in yeast; S. cerevisiae expressing SARS-CoV PLpro, growth rescue; Potency, µM (series often up to 32.9 µM), actives largely listed as activators; hit rate 0.19% among 330,000; AID 485353; calls by dose curve; also: nearly all actives have a fitted effect of over 55% in size
AmpC inh detg = inhibitors of E. coli AmpC beta-lactamase with detergent; Potency, µM (series often up to 114 µM), actives largely listed as inhibitors; AmpC hydrolysis of nitrocefin, absorbance 480 nm, 0.01% Triton; P00811; hit rate 0.041% among 370,000; also: nearly all actives have a fitted effect of over 25% in size
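20 mM phosphate pH 7.0 + 0.01% (detergent screen) or 0.0001% Triton X-100; 5.3 nM AmpC reagent; cpd preinc 15 min RT; nitrocefin (800 uM stock) to start; A480 q20 s × 4 min; Activity was normalised to no-enzyme and no-compound control wells.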
NS1 inh = inhibitors of influenza NS1 protein function; Potency, µM (titrated, usually from 46.1 µM); hit rate 0.4% among 270,000; AID 2326; calls by dose curve; also: actives are rising curves; nearly all actives have a fitted effect of over 50% in size
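Read-out: OD600 growth recovery of NS1-expressing budding yeast. Cells grown overnight at 30C in -URA glucose medium, washed, resuspended and diluted 1:100 in 2% galactose assay medium, pH 6.0. Same strain lacking NS1 served as positive control.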
FBPA Giardia inh = inhibitors of Giardia lamblia fructose-1,6-bisphosphate aldolase. A8B2U2. purified Giardia FBPA. Potency, µM (doses to about 59.6 µM), hits mostly inhibitors. hit rate 0.71% among 290,000. AID 2451; also: nearly all actives have a fitted effect of over 55% in size
Target sequence (A8B2U2 whole entry, looked up): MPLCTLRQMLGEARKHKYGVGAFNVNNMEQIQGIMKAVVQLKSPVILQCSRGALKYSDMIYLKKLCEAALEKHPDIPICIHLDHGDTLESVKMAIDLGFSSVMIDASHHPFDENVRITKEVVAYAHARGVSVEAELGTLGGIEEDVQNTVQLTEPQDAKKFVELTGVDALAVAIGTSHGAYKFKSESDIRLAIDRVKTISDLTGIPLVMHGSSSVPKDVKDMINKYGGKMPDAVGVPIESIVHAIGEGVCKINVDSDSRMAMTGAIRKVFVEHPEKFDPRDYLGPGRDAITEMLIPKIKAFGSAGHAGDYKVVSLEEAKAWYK
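40 nM FBPA preincubated 10 min at RT with compound (up to 57.5 uM final), then substrate plus GAPDH/TPI/NAD/arsenate coupling and diaphorase/resazurin added. Fluorescence read after 20 min at RT, 525/598 nm.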
A number is an active result; . = inactive; ? = inconclusive; / = no result given; ! = a repeat was not active; [ ] = dose if it differs, or a comment. Unless noted, calls follow the shape of the dose curve; as a rule, active = well fitted curve in the direction sought with a large enough effect; inconclusive = small, poorly fitted or top-dose-only effect, or another doubt; inactive = no such curve, though single readings can be large; an effect the other way counts as inactive or inconclusive.

SMILES | AmpC no deterg | SARS PLP yeast | AmpC inh detg | NS1 inh | FBPA Giardia inh
CC(C)Cn1c(C23CC4CC(CC(C4)C2)C3)n[nH]c1=S | . | . | . | . | .
NNC(=O)c1nn(-c2ccccc2)cc1O | . | 10µM | . | . | .
Cn1c(C23CC4CC(CC(C4)C2)C3)n[nH]c1=S | . | 12.6µM | . | . | .
Cc1ccc2nc(/C(C#N)=C/c3ccc(O)c(O)c3)[nH]c2c1 | 20µM | . | . | ? | ?
O=C(Nc1ccc(-c2csc(Nc3ccccc3)n2)cc1)c1cccc(C(F)(F)F)c1 | 3.55µM | . | . | . | .
CC1=C(C#N)c2nc(N)c(C#N)c(C)c2/C1=C\c1ccccc1 | / | / | / | . | /
C=CCOc1ccc(C2c3c(oc4ccccc4c3=O)C(=O)N2CCCN2CCOCC2)cc1 (stereo not given) | . | . | ? | . | .
COc1ccc(N(CC(=O)NCc2ccc(F)cc2)C(=O)c2snc(C(N)=O)c2N)cc1 | . | 16µM | . | . | .
COc1cc([N+](=O)[O-])cc(/C=N/NC(=O)C(C)Nc2ccccc2C)c1O (stereo not given) | . | 22µM | ? | . | .
CCOC(=O)C1CCCN(C(=O)c2ccc3c(c2)sc2nc(-c4ccc(C)cc4C)cn23)C1 (stereo not given) | / | / | . | / | /
Cc1ccccc1C(=O)NC(NC(=S)Nc1ccc(S(N)(=O)=O)cc1)C(Cl)(Cl)Cl (stereo not given) | 20µM | . | . | . | .
Cc1c(O)nc(SCC(=O)Nc2ccc(Cl)cc2Cl)n(-c2ccc(F)cc2)c1=O | / | / | . | / | /
COc1ccc(-c2cc(=O)oc3cc(OC(C)C(=O)NCc4ccccn4)ccc23)cc1 (stereo not given) | . | 4µM | ? | . | .
CCn1cc(C(=O)N2CCN(Cc3ccc4c(c3)OCO4)CC2)c(=O)c2ccc(C)nc21 | . | . | . | . | .
CCOc1ccc(NC(=O)CSc2nnc(NC(=O)Nc3ccccc3)s2)cc1 | / | / | . | / | /
CC(=O)N1c2ccc(S(=O)(=O)N3CCC(C(=O)NCc4ccc(C)cc4)CC3)cc2CC1C (stereo not given) | . | . | . | . | /
Cc1nnc(NC(=O)CC(CN(C)S(=O)(=O)c2ccccc2)c2ccccc2)s1 (stereo not given) | . | . | ? | . | .
COc1ccc(/C=N/NC(=O)Cn2c(Cc3ccc(OC)c(OC)c3)nc3ccccc32)cc1 | . | . | . | . | .
C=CCn1c(O)c(N=NC(=S)Nc2ccccc2C)c2cc(S(=O)(=O)N3CCOCC3)ccc21 | . | . | . | 13µM | .
S=c1[nH]nc(-c2n[nH]c3c2CCC3)n1/N=C/C=C/c1ccccc1 | . | . | . | . | .
CCOC(=O)C(C)Sc1ncc(OC)c(=O)[nH]1 (stereo not given) | 0.159µM | . | . | . | .
Cc1cccc(CS(=O)(=O)c2nnc([C@H](Cc3ccccc3)NC(=O)OC(C)(C)C)o2)c1 | . | . | 40µM | . | .
CCN=c1scc(C)n1/N=C/c1ccc(O)c(O)c1O | 10µM | . | . | . | ?
Cc1cc(O)ccc1N/C=C1\CCCC1=O | . | . | . | . | 8.9µM
CCC(C)CCN1C(N(C)C)=NC[C@@H]1Cc1ccccc1 (stereo not given in full) | . | . | . | / | /
SMILES | AmpC no deterg | SARS PLP yeast | AmpC inh detg | NS1 inh | FBPA Giardia inh
Cc1ccc(C)c(S(=O)(=O)ON2C(=O)c3ccccc3C2=O)c1 | . | . | 50µM | . | .
Cc1c(C)n(CCCN(C)C)c2ncnc(NC3CCCCC3)c12 | . | . | . | . | .
COCCNC(=S)Nc1ccc(N2CCOCC2)c(S(=O)(=O)Nc2ccccc2OC)c1 | 10µM | . | . | / | /
CCOC(=O)C1=C(C)N=C2SC(C)C(=O)N2C1c1ccccc1 (stereo not given) | . | . | . | . | .
Cc1ccc(CSCC(=O)N/N=C/c2ccc(OCC(=O)Nc3ccc(C)cc3)cc2)cc1 | . | . | ? | . | .
O=C(CC1SC(=O)N(c2ccccc2)C1=O)Nc1ccc(Br)cc1 (stereo not given) | 8.9µM | . | . | . | .
FC(F)Sc1ccc(NC(=S)NC(c2ccccc2)c2ccccc2)cc1 | 18µM | . | . | / | .
Cc1ccc(Cl)cc1S(=O)(=O)N1CCC(C(=O)NC2CCN(Cc3ccccc3)CC2)CC1 | . | . | . | . | .
CC1Oc2cc3c(-c4c(O)cc(O)c5c(O)c6c(cc45)OC(C)C(C)C6=O)c(O)cc(O)c3c(O)c2C(=O)C1C (stereo not given) | 22µM | . | ? | . | ?
CCCN(c1ccc(OCC)cc1)c1ncnc2nc[nH]c12 | 0.71µM | . | ? | . | .
NCCS | . | . | . | . | 16µM!
COc1ccc(S(=O)(=O)NNC(=O)c2sccc2-n2cccc2)cc1 | . | . | . | / | .
O=C(NN1C(=O)/C(=C/C=C/c2ccco2)SC1=S)c1ccccc1O | 16µM | . | . | . | .
COC(=O)CS(=O)(=O)c1nnc([C@H](Cc2ccccc2)NC(=O)OC(C)(C)C)o1 | ? | . | 35µM | . | .
O=C1NC(=O)N(Cc2ccco2)C(=O)/C1=C/C=C/c1ccco1 | 13µM | . | . | . | .
CCOC(=O)c1cnc(-n2[nH]c(C)cc2=O)[nH]c1=O | . | . | . | / | ?
Cc1c(O)nc(SCC(=O)Nc2ccc3c4c(cccc24)CC3)n(-c2ccc(F)cc2)c1=O | 28µM | . | . | . | .
CCOC(=O)c1sc(C)c2c1NC(c1ccc(N(C)C)cc1)NC2=O (stereo not given) | . | . | . | . | .
CCCCC1C2C(=O)N(c3ccc(C)cc3)C(=O)C2ON1c1ccccc1 (stereo not given) | . | . | . | . | .
COCCn1cnc2c(c1=O)c1nc3ccccc3nc1n2/N=C/c1ccco1 | . | . | . | . | .
NC(=O)c1ccsc1NC(=O)c1ccc(N2CCCC2=O)cc1 | 7.9µM | . | . | . | .
O=C1S/C(=C\C=C\c2ccco2)C(=O)N1c1ccc(O)cc1 | 32µM | . | . | . | ?
CN1CCN(c2ccc(S(=O)(=O)N3CCOCC3)cc2NC(=O)COc2ccc(F)cc2Cl)CC1 | . | . | . | . | /
Cc1ccc(/C=C/C(=O)O)cc1S(=O)(=O)N1CCCc2ccccc21 | . | . | . | . | .
COc1cccc2cc(C(C)N(CCCN3CCOCC3)C(=S)Nc3ccc(C)c(C)c3)oc12 (stereo not given) | . | . | ? | / | .
SMILES | AmpC no deterg | SARS PLP yeast | AmpC inh detg | NS1 inh | FBPA Giardia inh
CC1Cc2ccccc2N1Cc1cc(=O)c(OCC(=O)Nc2ccccc2)co1 (stereo not given) | 35.5µM | . | . | / | /
COc1cccc(NC(=O)Cn2cc(C(=O)C3CC3)c3ccccc32)c1 | 28µM | . | ? | / | /
O=C(c1ccco1)N1CCN(c2cc(=O)n(-c3ccc(Cl)cc3)c(=O)[nH]2)CC1 | 45µM | . | ? | . | .
O=[N+]([O-])c1ccc(Cl)c(/C=N/n2c(COc3ccccc3)n[nH]c2=S)c1 | . | . | ? | . | .
C/C(=N\Nc1ccc(Cl)c(Cl)c1)c1ccc(-n2ccnc2)cc1 | 14.1µM | . | . | . | .
Fc1ccccc1Nc1n[nH]c(=S)s1 | . | . | . | . | .
Cc1ccc(N=Cc2cc3c(cc2O)OC(N)=C(C#N)C3c2ccccc2)cc1 (stereo not given) | 20µM | . | . | . | .
